This note sets out measurements from PubChem BioAssay (Tox21).

Records with an inconclusive call do not appear. A number with no mark means an inactive call. Active and inactive are the calls of the source. Calls come from the whole dose curve; as a rule, active = well fitted cell-killing curve with a large enough effect in the repeat runs; inconclusive = weak or mixed curves, or effect the other way; inactive = flat fitted curve, though single readings scatter.
% is set by controls: 0 for no effect and ±100 for the full control effect.

A short description of the first assay: cAMP Responsive Elements (CRE) small molecule antagonists, cell-based qHTS assay: qHTS cell viability counter screen (AID 2060913). Note: nearly all actives have a fitted effect of over 40% in size. Particulars: CRE-bla HEK293T viability, CellTiter-Glo luminescence, 5 h; series mostly up to 92.4 µM; viability change, negative = cytotoxic: at the top concentration. In short, it runs like this: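 Cytotoxicity read in the same wells as the CRE-bla HEK293T antagonist assay: after 3 h compound with 0.25 uM NKH477 final and 2 h beta-lactamase substrate, CellTiter-Glo luminescence measured.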
In the case of `CC1(C)S[C@@H]2[C@H](NC(=O)C(C(=O)O)c3ccccc3)C(=O)N2[C@H]1C(=O)O` (stereo partly drawn), the “viability change, negative = cytotoxic” value was -0.289% [at 42.5 µM]. In the case of `COC(=O)C1=C(C)NC(C)=C(C(=O)OC)C1c1ccccc1[N+](=O)[O-]`, the Potency result is “inactive”. Regarding `Nc1c(CC(=O)O)cccc1C(=O)c1ccc(Br)cc1`, the “viability change, negative = cytotoxic” value is 4.34% [at 42.5 µM].

Turning to `CCCCCCCC/C=C\CCCCCCCC(=O)OCC`, the “viability change, negative = cytotoxic” value was 5.22%.

For the compound `CC(=O)c1ccc2c(c1)[C@H](NC(=O)c1ccc(F)cc1)[C@@H](O)C(C)(C)O2`, the “viability change, negative = cytotoxic” value is -5.64%.

Take `O=C(/C=C/c1ccc(O)c(O)c1)O[C@@H]1C[C@](O)(C(=O)O)C[C@@H](O)[C@H]1O`: the “viability change, negative = cytotoxic” value was -0.246%. In the case of `Cc1cc(NS(=O)(=O)c2ccc(N)cc2)no1`, the Potency entry is “inactive”. On to `CNS(=O)(=O)Cc1ccc2[nH]cc(CCN(C)C)c2c1`, for which the “viability change, negative = cytotoxic” value was -1.85% [at 42.5 µM]. On to `O=C(O)CN(CC(=O)O)CC(=O)O`, for which the Potency result is “inactive”. For `O=C(CCCN1CC=C(n2c(=O)[nH]c3ccccc32)CC1)c1ccc(F)cc1`, the “viability change, negative = cytotoxic” value was 0.548% [at 42.5 µM]. `CCCCOCCOCCOC(=O)CCCCC(=O)OCCOCCOCCCC`: the Potency result is “inactive”. Take `CC(C)(C)C(=O)C(Oc1ccc(Cl)cc1)n1ccnc1` (stereo not drawn): the “viability change, negative = cytotoxic” value was 2.96% [at 42.5 µM]. Take `O=c1[nH]c(=O)c2cn[nH]c2[nH]1`: the “viability change, negative = cytotoxic” value was -0.724%. The same measure, in the same setting: the same measure for `OC1CCCc2ccccc21` (stereo not drawn): 4.14%; for `CC1(C)O[C@@H]2C[C@H]3[C@@H]4CCC5=CC(=O)CC[C@]5(C)[C@@]4(F)[C@@H](O)C[C@]3(C)[C@]2(C(=O)CCl)O1`: -0.459% [at 42.5 µM]. For the compound `O=C(COc1ccc(Cl)cc1)N1CCN(Cc2ccc3c(c2)OCO3)CC1`, the Potency entry was “inactive”. On to `C/C=C(\C)C(=O)OCC/C=C\CC`, for which the “viability change, negative = cytotoxic” value is 3.28%. For `O[C@@H](COc1cccc2ncccc12)CN1CCN(C2c3ccccc3[C@@H]3[C@H](c4ccccc42)C3(F)F)CC1` (stereo partly drawn), the “viability change, negative = cytotoxic” value was -15.7% [at 42.5 µM].

The next assay can be described thus: cAMP Responsive Elements (CRE) small molecule agonists, cell-based qHTS assay: qHTS cell viability counter screen (AID 2060914). Note: nearly all actives have a fitted effect of over 50% in size. Conditions: CRE-bla HEK293T viability, CellTiter-Glo luminescence, 5 h; series mostly up to 92.4 µM; activity change, negative = cytotoxicity: at the top concentration. In short, it runs like this:
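CRE-bla HEK 293T cells, plated 18 h at 37 °C, were exposed to compounds for 3 h at 37 °C/5% CO2. Viability was then measured in the same wells by CellTiter-Glo luminescence after 30 min at room temperature.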
For `Cc1cc(C2(c3cc(C)c(O)cc3C)OS(=O)(=O)c3ccccc32)c(C)cc1O`, the Potency result is “inactive”. On to `CC(C)OC(=O)CCCCC(=O)OC(C)C`, for which the “activity change, negative = cytotoxicity” value is -13.3%. For the compound `CCO[Si](CCCSSSSCCC[Si](OCC)(OCC)OCC)(OCC)OCC`, the “activity change, negative = cytotoxicity” value is -21%.

Regarding `Nc1ccc2c(O)cc(S(=O)(=O)O)cc2c1`, the “activity change, negative = cytotoxicity” value is -15.7%.

Turning to `CCCCCCCCN1CCCC1=O`, the “activity change, negative = cytotoxicity” value was -1.17%. For `CC(C)C1CCC(C(=O)N[C@H](Cc2ccccc2)C(=O)O)CC1` (stereo partly drawn), the “activity change, negative = cytotoxicity” value was 10.9% [at 42.5 µM]. For `Nc1ccc(C(=O)O)c(O)c1`, the “activity change, negative = cytotoxicity” value is -0.911% [at 42.5 µM].

Regarding `CCN(CC)CC(=O)Oc1ccc(NC(C)=O)cc1`, the “activity change, negative = cytotoxicity” value is -0.749% [at 42.5 µM]. As for `CC(=O)/C=C/C=C1/C2CCC(C2)C1(C)C` (stereo not drawn), the “activity change, negative = cytotoxicity” value is 1.12% [at 42.5 µM].

In the case of `CC(C)OC(=O)c1ccccc1`, the “activity change, negative = cytotoxicity” value is -2.18%. The same measure, in the same setting: the same measure for `OCCN(CCO)c1cccc(Cl)c1`: 2.48%; for `O=C(O)c1c(Cl)cccc1Cl`: -3.16%. The same measure, in the same setting: with `CC(=O)c1c(C)cc(C(C)(C)C)cc1C` the figure was -11.3%; with `CCCCC/C(=C\c1ccccc1)CO`, -19.2%; with `O=C1NCCN1CCN1CCC(c2cn(-c3ccc(F)cc3)c3ccc(Cl)cc23)CC1`, -24.7% [at 42.5 µM]. The same measure, in the same setting: with `C[C@]12CCC(=O)C=C1CC[C@@H]1[C@@H]2[C@@H](O)C[C@@]2(C)[C@H]1CC[C@]2(O)C(=O)COC(=O)CCC(=O)O` the figure was 1.97% [at 42.5 µM]. Regarding `COc1ccccc1N=Nc1c(S(=O)(=O)O)cc2cc(S(=O)(=O)O)cc(NC(C)=O)c2c1O`, the “activity change, negative = cytotoxicity” value was -1.84%.

Take `CN=C(NC#N)NCCSCc1csc(N=C(N)N)n1`: the “activity change, negative = cytotoxicity” value was 11.6% [at 42.5 µM]. Consider `O=c1n(CCCN2CCN(c3cccc(Cl)c3)CC2)nc2ccccn12`, for which the Potency result was “inactive”. Consider `CC(=O)CC(=O)c1ccccc1`, for which the “activity change, negative = cytotoxicity” value was 14.2%. On the same count and under the same terms, the same measure for `Cc1ccccc1CCO`: -1.24%; for `CCCCCCCCCCCCCCCCOS(=O)(=O)O`: 0.671% [at 42.5 µM]. On the same count and under the same terms, with `CC1(C)S[C@@H]2[C@H](NC(=O)C(C(=O)O)c3ccccc3)C(=O)N2[C@H]1C(=O)O` (stereo partly drawn) the figure was 5.26% [at 42.5 µM]. With `COC(=O)C1=C(C)NC(C)=C(C(=O)OC)C1c1ccccc1[N+](=O)[O-]`, the Potency entry is “inactive”. As to `Nc1c(CC(=O)O)cccc1C(=O)c1ccc(Br)cc1`, the “activity change, negative = cytotoxicity” value is -0.336% [at 42.5 µM].

Consider `CCCCCCCC/C=C\CCCCCCCC(=O)OCC`, for which the “activity change, negative = cytotoxicity” value was 0.225%.

Take `CC(=O)c1ccc2c(c1)[C@H](NC(=O)c1ccc(F)cc1)[C@@H](O)C(C)(C)O2`: the “activity change, negative = cytotoxicity” value was -9.59%.

Consider `O=C(/C=C/c1ccc(O)c(O)c1)O[C@@H]1C[C@](O)(C(=O)O)C[C@@H](O)[C@H]1O`, for which the “activity change, negative = cytotoxicity” value is -6.46%.

As to `Cc1cc(NS(=O)(=O)c2ccc(N)cc2)no1`, the Potency entry is “inactive”. Consider `CNS(=O)(=O)Cc1ccc2[nH]cc(CCN(C)C)c2c1`, for which the “activity change, negative = cytotoxicity” value was 4.29% [at 42.5 µM].

On to `O=C(O)CN(CC(=O)O)CC(=O)O`, for which the “activity change, negative = cytotoxicity” value was -1.11%. Turning to `O=C(CCCN1CC=C(n2c(=O)[nH]c3ccccc32)CC1)c1ccc(F)cc1`, the “activity change, negative = cytotoxicity” value was -6.04% [at 42.5 µM].

Turning to `CCCCOCCOCCOC(=O)CCCCC(=O)OCCOCCOCCCC`, the Potency result was “inactive”.

As for `CC(C)(C)C(=O)C(Oc1ccc(Cl)cc1)n1ccnc1` (stereo not drawn), the “activity change, negative = cytotoxicity” value is 4.19% [at 42.5 µM].

As to `O=c1[nH]c(=O)c2cn[nH]c2[nH]1`, the “activity change, negative = cytotoxicity” value was -9.98%. Same read-out and setting: with `OC1CCCc2ccccc21` (stereo not drawn) the figure was 1.18%. The same measure, in the same setting: with `CC1(C)O[C@@H]2C[C@H]3[C@@H]4CCC5=CC(=O)CC[C@]5(C)[C@@]4(F)[C@@H](O)C[C@]3(C)[C@]2(C(=O)CCl)O1` the figure was 6.6% [at 42.5 µM]; with `O=C(COc1ccc(Cl)cc1)N1CCN(Cc2ccc3c(c2)OCO3)CC1`, -20.3%; with `C/C=C(\C)C(=O)OCC/C=C\CC`, 7.29%.

Turning to `O[C@@H](COc1cccc2ncccc12)CN1CCN(C2c3ccccc3[C@@H]3[C@H](c4ccccc42)C3(F)F)CC1` (stereo partly drawn), the “activity change, negative = cytotoxicity” value was 4.12% [at 42.5 µM].
